# Data taken from PubChem BioAssay (EPA / NIEHS).
# Calls of active or inactive are those of the source. The calls were made as follows: active = hit-call score of the fitted dose curve at least 0.9, where 1 is the maximum; inactive = score below 0.9.
# Assay: ATG_ERE_CIS: Attagene CIS-FACTORIAL HepG2 Assay for Estrogen Response Element (ERE) (AID 2282940)
# Conditions: HepG2 ERE cis-reporter, Attagene RNA transcript; actives raise or lower the signal
# Description: ATG_CIS is a cell-based, multiplexed-readout assay that uses HepG2, a human liver cell line, with measurements taken at 24 hours after chemical dosing in a 24-well plate.ATG_ERE_CIS is one of 52 assay component(s) measured or calculated from the ATG_CIS assay. It is designed to make measurements of mRNA induction, a form of inducible reporter, as detected with fluorescence intensity signals by Reverse transcription polymerase chain reaction (RT-PCR) and Capillary electrophoresis technology.Data from the assay component ATG_ERE_CIS was analyzed into 1 assay endpoint. This assay endpoint, ATG_ERE_CIS, was analyzed with bidirectional fitting relative to DMSO as the negative control and baseline of activity. Using a type of inducible reporter, measures of mRNA for gain or loss-of-signal activity can be used to understand the reporter gene at the transcription factor-level as they relate to the gene ESR1. Furthermore, this assay endpoint can be referred to as a primary readout, because this assay has produced multiple assay endpoints where this one serves a reporter gene function. To generalize the intended target to other relatable targets, this assay endpoint is annotated to the nuclear receptor intended target family, where the subfamily is steroidal.
# Human liver HepG2 cells are transiently transfected with multiple reporter transcription units (MRTUs) in 6-well plates using FuGene 6 reagent (Roche; 3 ml FuGene/1 mg DNA). The MRTU constructs are regulated by a cis-regulating element (promoter). […] A major difference between the CIS and TRANS system is that in CIS activities of endogenous TFs are measured, whereas the TRANS assay evaluates changes in activities of exogenous, chimeric NR-Gal4 proteins. […] At the end of 24 hour incubation, total RNA was isolated using TriZol reagent (Invitrogen). The isolated RNA is then reverse-transcribed using oligo(dT) primer and Mo-MLV reverse transcriptase (Invitrogen) with DNAse I (Ambion) treatment for 30 min. The one-tenth of the produced cDNA was amplified by PCR using Taq DNA polymerase (Invitrogen) and two reporter sequence-specific primers. The PCR products were fluorescently labeled by primer extension with 6-arboxyfluorescein (6-FAM) 5'-labeled reporter sequence-specific primer (2 min at 95 C, 20 s at 68 C and 10 min at 72 C) and these products were digested with 5U of HpaI (New England Biolabs) for 2h at 37 C. The fragments were purified using Qiaquick PCR columns (Qiagen), analyzed on an ABI 3130xL genetic analyzer (Applied Biosystems) with peak positions identified by using a set of X-rhodamine (ROX)-labeled MapMarker1000 molecular weight standards (BioVentures). The raw capillary electrophoresis data was processed using Attagraph software (Attagene).
Compound,outcome,AC50
CC1=NC(C)OC1C (stereo not given),inactive,–
COCCOCCOCCOCCOC,inactive,–
O=C1C=CC(=O)O1,inactive,–
CC(C)(C)C1CCCCC1=O (stereo not given),inactive,–
NCCCN1CCN(CCCN)CC1,inactive,–
C=C[Si](OC(C)=O)(OC(C)=O)OC(C)=O,inactive,–
CCc1nccnc1C,inactive,–
O=C1c2ccccc2C(=O)C1c1nc2ccccc2c(Br)c1O,–,6.37 µM (active)
CC(C)C(=O)C(C)C,inactive,–
C=CCOc1c(Br)cc(Br)cc1Br,–,27.7 µM (active)
CCOC(=O)NNc1nncc2ccccc12,–,60 µM (active)
O=C1CCCC1,inactive,–
Cc1oncc1C(=O)Nc1ccc(C(F)(F)F)cc1,–,25.7 µM (active)
O=S(=O)(Oc1ccc(Cl)cc1Cl)c1ccccc1,–,7.97 µM (active)
OC1CCCC1,inactive,–
CC(C)=CC1CC(C)CCO1 (stereo not given),inactive,–
O=C(O)c1cc2ccccc2nc1C(=O)O,inactive,–
CC1(C)O[C@@H]2C[C@H]3[C@@H]4C[C@H](F)C5=CC(=O)C=C[C@]5(C)[C@@]4(F)[C@@H](O)C[C@]3(C)[C@]2(C(=O)CO)O1,–,4.27 µM (active)
Cc1ccc(C(C)c2ccc(C)c(C)c2)cc1C,inactive,–
CC=CCO,inactive,–

Compound,outcome,AC50
C[Si](C)(CCCN)O[Si](C)(C)CCCN,inactive,–
C=C(C)C(=O)OCCO,inactive,–
C=CCOCC(O)CCl (stereo not given),inactive,–
CNC(=S)NN,inactive,–
COCC(C)N (stereo not given),inactive,–
O=C(O)CC(C(=O)O)C(CC(=O)O)C(=O)O (stereo not given),inactive,–
O=c1cc(-c2ccccc2)oc2ccccc12,inactive,–
CC(C)c1ccc2c(c1)CC[C@H]1[C@](C)(CN)CCC[C@]21C,inactive,–
C=C1[C@H]2CC[C@@H]3[C@H]2C(C)(C)CCC[C@]13C,inactive,–
OCCc1ccncc1,inactive,–
O=c1c2ccccc2oc2ccccc12,–,26.4 µM (active)
Cn1c(=O)[nH]c2ncn(C)c2c1=O,inactive,–
CCCCCCCC(C)=O,inactive,–
O=C1C(N(CO)C(=O)NCO)N(CO)C(=O)N1CO (stereo not given),inactive,–
CCCCCCCCCCOS(=O)(=O)O,inactive,–
CC1=CC[C@H](C(C)C)C=C1,inactive,–
OC1OCCOC1O (stereo not given),inactive,–
FC(F)(F)C(=NOCC1OCCO1)c1ccc(Cl)cc1,inactive,–
CCN(CC#N)c1cccc(C)c1,inactive,–
[Cl][Bi]([Cl])([c]1ccccc1)([c]1ccccc1)[c]1ccccc1,inactive,–
